Shiga toxin inh: inhibitors of Shiga toxin in Vero cells. Vero cells, Shiga toxin protein synthesis inhibition reporter. inhibition, % at 38.7 µM. 290,000 tested, 9.2% active. AID 2315; in the data active = inhibition mostly above about 28%, no sharp cut-off; inactive = mostly below about 43%; also: 0% is about no effect
AMA1-RON2 inh: disrupts binding of P. falciparum AMA1 to RON2; AlphaScreen AMA1-biotinylated RON2 peptide binding; Potency, µM (series often up to 58.2 µM), for inactives: at the highest dose activity change, negative = inhibition, actives largely listed as inhibitors; 360,000 tested, 0.2% active; AID 720542;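 also: potency is read from the fitted curve at half-maximal effect; 0% = vehicle wells and -100% = peptide control; nearly all actives have a fitted effect of over 45% in size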
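AMA1 (3D7) with his tag at 25 nM final met compounds first, then biotinylated RON2 peptide at 25 nM; detection used donor plus acceptor beads, 10 µg/mL apiece, read by AlphaScreen after 30 min at room temperature.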
SARS PLP yeast: blocks SARS-CoV papain-like protease in a yeast assay | Potency, µM (series often up to 32.9 µM), for inactives: at the highest dose activity, positive = growth rescue, actives largely listed as activators | S. cerevisiae expressing SARS-CoV PLpro, growth rescue | 330,000 tested, 0.19% active; calls by dose curve; also: potency is read from the fitted curve at half-maximal effect; 0% is about no effect; nearly all actives have a fitted effect of over 55% in size
Pf growth 96h: inhibits malaria parasite growth, 96 h | 320,000 tested, 6.9% active | P. falciparum luciferase reporter growth, 96 h | Potency, µM (titrated, usually from 28.7 µM), for inactives: top-dose activity change, negative = inhibition, most hits filed as inhibitors; also: potency is read from the fitted curve at half-maximal effect; % is scaled to controls: 0 for no effect and ±100 for the full control effect
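Luminescence readout: decreased luciferase signal marks inhibited growth of reporter-expressing P. falciparum in infected red cells (2% hematocrit, 0.05% parasitemia final), exposed to compound two generations (96 h, 37 C, 5% CO2).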
Pf growth 48h: P. falciparum growth inhibition at 48 hours (one generation); Potency, µM (highest dose often 28.7 µM), inactives show at the highest dose activity change, negative = inhibition, most hits filed as inhibitors; 310,000 tested, 5.9% active; P. falciparum luciferase growth in erythrocytes, 48 h; also: potency is read from the fitted curve at half-maximal effect; % is scaled to controls: 0 for no effect and ±100 for the full control effect
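Luciferase-expressing P. falciparum in infected erythrocytes (2% hematocrit, 0.1% parasitemia final) in RPMI 1640/0.5% Albumax were exposed to compound for 48 hours at 37 C, 5% CO2; growth read as luminescence.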
Cycloheximide cs: counter-screen hit for Shiga toxin inhibitors, cycloheximide. 300,000 tested, 12% active. max response, %. cell reporter, cycloheximide protein synthesis inhibition counterscreen; in the data active = max response mostly above about 13%, no sharp cut-off; inactive = mostly below about 14%; also: read at 38.3 µM for the half of the compounds with a filed dose; 0% is about no effect
Starred values were filed as active, the others as inactive; ! = not active in a repeat; [ ] = remark or other dose. Rows were chosen to be rich in hits. Some 19% of all compounds tested hit in one or more screens of this group. Unless noted, calls follow the shape of the dose curve; as a rule, active = well fitted curve in the direction sought with a large enough effect; inconclusive = small, poorly fitted or top-dose-only effect, or another doubt; inactive = no such curve, though single readings can be large; an effect the other way counts as inactive or inconclusive.

What do the screens show for `CC(NC(=O)c1cccnc1)c1ccc2c(c1)OCO2` (stereo not drawn)?
Shiga toxin inh: -7; AMA1-RON2 inh: 4%; SARS PLP yeast: 3%; Pf growth 96h: -17%; Pf growth 48h: 6%; Cycloheximide cs: -2

What do the screens show for `CS(=O)(=O)N1CCC(Oc2ccccc2C(=O)NCCCc2cccnc2)CC1`?
Shiga toxin inh: -2; AMA1-RON2 inh: 6%; SARS PLP yeast: 1%; Pf growth 96h: 9.3µM*; Pf growth 48h: -11%; Cycloheximide cs: 1

Results for CCCCCc1nnc(NC(=O)Cn2cnc3ccccc3c2=O)s1 ?
Shiga toxin inh: -4; AMA1-RON2 inh: 0%; SARS PLP yeast: -2%; Pf growth 96h: 13%; Pf growth 48h: 20%; Cycloheximide cs: -1

How did COc1ccc(C(=O)N2CCC(C)(C(=O)NS(=O)(=O)C3CC3)C2)cc1F (stereo not drawn) do in these assays?
AMA1-RON2 inh: -4%

What do the screens show for `C[C@@H]1CCCCO[C@@H](CN(C)Cc2ccncc2)[C@@H](C)CN([C@H](C)CO)C(=O)c2cc(NC(=O)c3ccccc3)ccc2O1`?
AMA1-RON2 inh: 12%

How did O=c1cc(CSc2ccc(Cl)cc2)[nH]c2[nH]n(-c3ccccc3)c(=O)c12 do in these assays?
Shiga toxin inh: 22; AMA1-RON2 inh: -23%; SARS PLP yeast: 6%; Pf growth 96h: 15%; Pf growth 48h: 4%; Cycloheximide cs: 1

What do the screens show for `CCOC(=O)N1CCN(C(=O)c2c[nH]c3ccc(S(=O)(=O)N(C)c4ccc(OCC)cc4)cc3c2=O)CC1`?
Shiga toxin inh: -2; AMA1-RON2 inh: 8%; SARS PLP yeast: -1%; Pf growth 96h: 13µM*; Pf growth 48h: 24%; Cycloheximide cs: -4

How did Cc1nnc2c3cnn(-c4ccc(Cl)cc4)c3ncn12 do in these assays?
Shiga toxin inh: 77*; SARS PLP yeast: 1%; Pf growth 96h: 2%; Pf growth 48h: 96%; Cycloheximide cs: 27*

How did Cc1ccc(OCC(=O)NNC(=O)c2cccnc2)cc1C do in these assays?
Shiga toxin inh: -3; AMA1-RON2 inh: 9%; SARS PLP yeast: 0%; Pf growth 96h: 52%; Pf growth 48h: 22%; Cycloheximide cs: -2

Results for COc1ccc2cc(S(=O)(=O)NC3CC(C)(C)NC(C)(C)C3)ccc2c1 ?
Shiga toxin inh: -22; AMA1-RON2 inh: -2%; SARS PLP yeast: 1%; Pf growth 96h: -27%; Pf growth 48h: -11%; Cycloheximide cs: -5

How did COc1ccc(NC(=O)c2cccnc2SC)cc1S(=O)(=O)N1CCCCC1 do in these assays?
Shiga toxin inh: -5; AMA1-RON2 inh: 1%; SARS PLP yeast: 4%; Pf growth 96h: inconclusive; Pf growth 48h: 8%; Cycloheximide cs: -1

What do the screens show for `COc1ccc(OC)c(C2=Nn3c(nnc3-c3ccccc3OC)SC2)c1`?
Shiga toxin inh: 8; Cycloheximide cs: 13

How did CCOC(=O)C1=CCN(S(=O)(=O)c2ccc(C)cc2)C1c1ccc(Cl)c(Cl)c1 (stereo not drawn) do in these assays?
AMA1-RON2 inh: 15%

Results for O=C(N/N=C/c1ccc(OCCCF)cc1)c1ccc(C(F)(F)F)cc1 ?
Shiga toxin inh: 10; AMA1-RON2 inh: 7%; SARS PLP yeast: -7%; Pf growth 96h: 4%; Pf growth 48h: inconclusive; Cycloheximide cs: -3

How did COc1ccc(C2C3=C(N=C4SCC(=O)N42)c2ccccc2CC3)cc1OC (stereo not drawn) do in these assays?
Shiga toxin inh: -9; AMA1-RON2 inh: 16%; SARS PLP yeast: -7%; Pf growth 96h: 14%; Pf growth 48h: 2.3µM*; Cycloheximide cs: -1

How did O=C(Nc1ccc(S(=O)(=O)NCc2ccco2)cc1)c1ccc(F)cc1 do in these assays?
Shiga toxin inh: 46*; AMA1-RON2 inh: 0%; SARS PLP yeast: 1%; Pf growth 96h: -13%; Pf growth 48h: inconclusive; Cycloheximide cs: 28*

How did O=C(Nc1ccc(S(=O)(=O)N2CCCCCC2)cc1)c1ccco1 do in these assays?
Shiga toxin inh: 40*; AMA1-RON2 inh: 1%; SARS PLP yeast: -6%; Pf growth 96h: inconclusive; Pf growth 48h: inconclusive; Cycloheximide cs: 23*

What do the screens show for `Oc1ccc2[nH]cc(CCCCN3CC=C(c4ccccc4)CC3)c2c1`?
Pf growth 96h: 4.3µM*; Pf growth 48h: 4.3µM*

How did Cn1c(SCc2ccc([N+](=O)[O-])cc2)nnc1-c1cccnc1 do in these assays?
Shiga toxin inh: -10; AMA1-RON2 inh: inconclusive; SARS PLP yeast: 0%; Pf growth 96h: -11%; Pf growth 48h: -24%[5.75 µM]; Cycloheximide cs: -2

How did COc1ccc(-c2cccc(C3CC=CC4C3C(=O)N(Cc3ccccc3)C4c3cc(C)ccc3F)c2)cc1 (stereo not drawn) do in these assays?
Shiga toxin inh: 4; SARS PLP yeast: -1%; Pf growth 96h: 6.6µM*; Pf growth 48h: 6.6µM*; Cycloheximide cs: -2

Results for O=C1C=C(c2ccc(F)nc2)C[C@@H](c2ccc3c(c2)OCO3)C1 ?
AMA1-RON2 inh: -1%; SARS PLP yeast: -2%; Pf growth 96h: inconclusive; Pf growth 48h: 4%

Results for CCN(CC)CCNC(=O)c1ccccc1C(=O)c1ncc[nH]1 ?
Shiga toxin inh: -14; AMA1-RON2 inh: 21%; SARS PLP yeast: 1%; Pf growth 96h: 1.7µM*; Pf growth 48h: -14%; Cycloheximide cs: -2

How did Cc1ccc(S(=O)(=O)Cc2cc(F)c([N+](=O)[O-])cc2[N+](=O)[O-])cc1 do in these assays?
Shiga toxin inh: 46*; AMA1-RON2 inh: -6%; SARS PLP yeast: -65%; Pf growth 96h: inconclusive; Pf growth 48h: inconclusive; Cycloheximide cs: 22*

What do the screens show for `Cc1ccc(-n2nc3ccc(N)cc3n2)cc1C`?
AMA1-RON2 inh: 37%; SARS PLP yeast: -5%; Pf growth 96h: 185%; Pf growth 48h: 0%; Cycloheximide cs: 44*

Results for c1ccc2c(c1)Cn1nnnc1-2 ?
Shiga toxin inh: -13; AMA1-RON2 inh: 9%; SARS PLP yeast: 1%; Pf growth 96h: 4.1µM*; Pf growth 48h: 8%; Cycloheximide cs: -3

How did CCOC(=O)c1c(NC(=O)Nc2ccc(C)cc2)sc2c1CCN(C)C2 do in these assays?
Shiga toxin inh: 31; AMA1-RON2 inh: 5%; SARS PLP yeast: 0%; Pf growth 96h: 3.7µM*; Pf growth 48h: 12µM*; Cycloheximide cs: 18

Results for Cc1ccc(S(=O)(=O)N/N=C2/CC(c3ccccc3)Oc3ccccc32)cc1[N+](=O)[O-] (stereo not drawn) ?
Shiga toxin inh: 39*; AMA1-RON2 inh: -8%; SARS PLP yeast: -3%; Pf growth 96h: 4%; Cycloheximide cs: 55*

Results for N#Cc1ccccc1OCC(=O)NC(=O)NCc1ccccc1 ?
Shiga toxin inh: 21; AMA1-RON2 inh: 9%; SARS PLP yeast: 0%; Pf growth 96h: -29%; Pf growth 48h: 0%; Cycloheximide cs: 8
